# D1 antagonist – Antagonist of Human D 1 Dopamine Receptor: qHTS; HEK293 TREx D1 cells, calcium flux, dopamine EC80; hits give low values; D(1A) dopamine receptor (Homo sapiens), P21728; 3.2% of 360,000 active; AID 504652, 2011; activity change, negative = inhibition, % at 10 µM; in the data active = activity change below about -30%; also: % is scaled to controls: 0 for no effect and ±100 for the full control effect
# Target sequence (P21728 whole entry, looked up): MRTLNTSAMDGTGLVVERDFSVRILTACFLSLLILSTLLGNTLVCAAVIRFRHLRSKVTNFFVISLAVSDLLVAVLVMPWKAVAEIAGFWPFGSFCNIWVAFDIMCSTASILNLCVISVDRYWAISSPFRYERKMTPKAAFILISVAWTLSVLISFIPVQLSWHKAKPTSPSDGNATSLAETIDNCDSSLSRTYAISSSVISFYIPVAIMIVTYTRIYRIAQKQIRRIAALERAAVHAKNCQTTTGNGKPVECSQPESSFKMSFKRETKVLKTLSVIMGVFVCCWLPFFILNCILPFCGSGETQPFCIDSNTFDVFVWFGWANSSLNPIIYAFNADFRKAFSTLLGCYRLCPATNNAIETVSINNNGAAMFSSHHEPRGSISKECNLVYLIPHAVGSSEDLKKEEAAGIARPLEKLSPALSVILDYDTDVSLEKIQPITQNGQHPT
#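 Antagonism measured as reduced calcium response to an EC80 dopamine addition following 180 s compound pre-read; cells were inducible HEK293 Trex D1 plated overnight at 30 C, read kinetically at 1 cycle/sec.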
# TRHR PAM – qHTS for Small Molecule Agonists and Allosteric Enhancers of Human TRH Receptor: Primary Screen for Enhancers; Thyrotropin-releasing hormone receptor (Homo sapiens), P34981; TRHR cells, fluo-8 calcium fluorescence, EC20 TRH enhancement; enhancement, % at 2 µM; 0.66% of 360,000 active; in the data active = enhancement above about 30%; also: 0% is about no effect
#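 Enhancer read-out: after compound pinning and an initial kinetic agonist-mode read, an EC20 of TRH (10 nM final) was injected and fluo-8 calcium signal (Ex 480/Em 530) followed at 1 s/cycle for 100 cycles in TRHR-expressing cells.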
# D1 PAM – Potentiators of Human D1 Dopamine Receptor: qHTS; D(1A) dopamine receptor (Homo sapiens), P21728; potentiation, % at 10 µM; 0.036% of 360,000 active; HEK293 TREx D1 cells, calcium flux, dopamine EC20 potentiation; in the data active = potentiation above about 30%; also: 0% is about no effect
# TRHR agonist – qHTS for Small Molecule Agonists and Allosteric Enhancers of Human TRH Receptor: Primary Screen for Agonists; 0.18% of 360,000 active; Thyrotropin-releasing hormone receptor (Homo sapiens), P34981; activation, % at 2 µM; TRHR cells, calcium flux fluo-8, FDSS agonist mode; AID 493084, 2011; also: 0% is about no effect
#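 Steps: seed TRHR cells overnight; add fluo-8 no-wash Ca dye, RT 30 min–1.5 h; record 10 s baseline; pin-transfer compounds; monitor fluorescence 1 cycle/s for the agonist window. Calcium increases flag candidate agonists.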
# D1 ag – Allosteric Agonists of the Human D1 Dopamine Receptor: qHTS | AID 504660, 2011 | HEK293 T-REx D1 cells, calcium flux, agonist mode | D(1A) dopamine receptor (Homo sapiens), P21728 | activation, % at 2 µM | 1% of 360,000 active; also: 0% is about no effect
#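 Agonism was scored from calcium flux recorded over 180 s (1 read/s) after pintool compound addition, following a 10-cycle baseline. Cells were inducible force-coupled HEK293 TREx D1, plated overnight at 30 C and loaded with no-wash calcium dye.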
# Active calls of the source: *; · = no result given. A selection: hits, their analogues and other compounds. The true share with any hit is near 4.7%. Rule as the data show it, unless noted: active = activation above about 30%; inactive = the rest.
SMILES,D1 antagonist,TRHR PAM,D1 PAM,TRHR agonist,D1 ag
COC(=O)c1nc(Cl)c(Cl)c(N)c1Cl,-31.3*,-1.0,-3.4,0.1,-0.4
COc1ccc(Cl)cc1N1C(=NC(=O)C2CCCO2)SC2CS(=O)(=O)CC21 (stereo not drawn),25.2,3.8,-2.1,0.4,9.7
O=C1NC(=S)N/C1=C\c1ccc(Oc2ccc(C(F)(F)F)cc2[N+](=O)[O-])c(Cl)c1,-51.6*,-1.0,3.0,0.4,-0.1
C=CCC(Nc1ccccc1)c1ccc(OC)c(OC)c1 (stereo not drawn),-40.3*,0.2,-3.4,-0.4,0.3
CCOc1ccc2nc(N(Cc3cccnc3)C(=O)c3ccco3)sc2c1,·,0.4,-2.1,-0.2,-3.3
Cc1cccc2nc(CSc3nc4ccc([N+](=O)[O-])cc4[nH]3)cn12,-37.4*,3.7,-21.7,-2.6,0.3
COc1ccc(N(CC(=O)NC(C)c2ccccc2)S(=O)(=O)c2c(C)nn(C)c2C)cc1 (stereo not drawn),-1.3,-1.0,-1.5,-0.5,0.2
COCCN(C(=O)COC(=O)C1=COCCO1)c1c(N)n(Cc2ccccc2)c(=O)[nH]c1=O,-61.5*,-6.1,-13.6,0.7,2.7
Cc1ccc(C(=O)NCC(=O)NNC(=O)CN(C)S(=O)(=O)c2ccc(Cl)cc2)s1,28.2,-3.8,-3.8,0.2,4.7
COc1ccc(C(C)NC(=O)c2ccccc2)cc1 (stereo not drawn),6.2,0.8,-3.9,-0.3,3.2
CCc1nnc(NC(=O)CN2CCC(O)(c3ccccc3OC)CC2)s1,6.9,14.8,-1.4,0.0,3.1
CCOc1cccc2sc(N(CCCN(C)C)C(=O)c3ccc(S(=O)(=O)N(CC)Cc4ccccc4)cc3)nc12,-45.2*,0.8,-1.9,1.1,33.3*
Cc1cccc(N2CCN(C(=S)NC3CCCCC3)CC2)c1C,-33.3*,-4.6,-3.7,3.8,5.9
Cc1noc(C)c1S(=O)(=O)N1CCN(c2ccc(Cl)cc2)CC1,0.6,-4.6,0.9,-0.2,-0.1
COC(=O)N/N=C/c1cc(Br)ccc1O,6.2,5.4,4.5,-0.3,-0.6
O=C(Nc1ccc2oc(-c3cccc(F)c3)nc2c1)c1ccc2ccccc2c1,-3.1,-1.2,-0.1,1.1,-1.9
Cc1cccc(C(=O)N2CCC(Cc3ccccc3)CC2)c1[N+](=O)[O-],-36.4*,9.0,-6.0,-0.3,1.1
COc1cccc(Nc2nc3cc(C)ccc3nc2NS(=O)(=O)c2ccc(Cl)cc2)c1,-50.1*,-1.4,-4.2,6.1,57.8*
CCOc1ccc(C2=CC(c3cc(Br)ccc3F)n3ncnc3N2)cc1Cl (stereo not drawn),-85.5*,-5.8,-8.1,0.5,9.3
O=C(COc1ccccc1)NCC(c1ccco1)N1CCN(c2ccc(F)cc2)CC1 (stereo not drawn),-64.2*,11.8,-2.6,-0.7,21.9
C[C@@H](CSc1ccccc1)CN1CC[C@H](O)CCC1=O,-31.0*,-4.1,1.4,0.5,-0.6
CCc1ccccc1NC(=S)N(Cc1cccc(C)c1)c1cccnc1,13.5,-1.6,1.1,-0.1,4.6
Cc1ccc(CN2CCC(c3nc4ccc(Cl)cc4[nH]3)CC2)cc1,-30.8*,7.3,-5.9,0.8,19.4
COc1cc(N2CCCC2)c(OC)cc1/C=C1/NC(=S)NC1=O,-34.9*,6.2,-2.2,70.5*,182.8*
CCn1cc2nc(SCc3ccc(F)cc3)n(CCc3ccccc3)c(=O)c2n1,26.7,-3.6,0.9,0.9,8.9
SMILES,D1 antagonist,TRHR PAM,D1 PAM,TRHR agonist,D1 ag
Oc1ccc(/C=N/N(c2ccccc2)c2ccccc2)c(O)c1O,-9.3,-1.8,-4.2,0.6,1.2
CCCOC(=O)CCCCCCCCC(O)CN1CCCCC1 (stereo not drawn),-56.0*,0.2,-1.5,0.3,54.4*
C/C(=N\Nc1ccc([N+](=O)[O-])cc1)c1ccc(N2CCOCC2)cc1,-0.6,3.7,-1.7,19.2,38.9*
Cc1cccc(C)c1OCCn1c(C2CC(=O)N(Cc3ccc(F)cc3)C2)nc2ccccc21 (stereo not drawn),3.4,-1.4,-2.6,-0.8,5.1
COCCCn1c(-c2ccc(S(=O)(=O)N3CCOCC3)cc2)csc1=Nc1ccccc1,-2.4,-1.8,-0.1,-0.3,0.8
COc1ccc(N2CC(NC(=O)COc3cccc(C)c3)CC2=O)cc1OC (stereo not drawn),·,-4.8,0.2,0.2,33.4*
COc1cccc(CNC(=O)c2cnc(N3CCCCC3)c3ccccc23)c1,-8.2,1.3,-3.8,-0.2,-0.4
O=C(NCCC1=CCCCC1)c1ccc(Cl)cc1,-41.2*,12.9,-6.0,-2.8,18.7
Nc1nc2ccccc2n1CCOc1ccccc1Cl,-36.2*,1.4,-6.0,1.2,19.8
Cn1c(-c2c(N)n(CCCc3ccccc3)c3nc4ccccc4nc23)nc2ccccc21,2.6,0.0,-4.7,-1.0,51.6*
CCOC(=O)c1c(C)[nH]c(C(=O)N(C)CC(=O)Nc2ccc(OC)cc2)c1C,-67.6*,7.3,4.4,-0.3,1.3
O=C(Nc1ccccc1C(=O)NCCN1CCOCC1)c1ccc(Cl)cc1Cl,-30.8*,5.4,-6.7,0.3,0.5
O=C(O)c1ccc(Cn2ccc3ccccc32)o1,-36.3*,1.6,-3.1,0.0,7.9
C=CCn1c(C)cc(C(=O)CSc2nnc3c(Cl)cc(Cl)cn23)c1C,-24.7,-0.8,-7.2,-0.6,-0.3
COc1ccc(NS(=O)(=O)/C=C/c2ccccc2)cc1,-10.9,5.7,3.6,-0.2,3.8
COc1ccc(OCC(=O)N2CCC(c3nc4ccccc4s3)CC2)cc1,-11.3,-1.3,-0.8,-0.1,4.9
COc1ccc(NC(=O)N2CCN(c3cccc(C(F)(F)F)c3)CC2)cc1OC,-5.6,-4.6,-10.4,-0.3,14.5
O=C(CCc1nnc2ccc(NCc3ccc(F)cc3)nn12)NC1CCCC1,-16.1,-3.0,-9.0,0.6,2.9
NC(=O)CSc1ncc2c(n1)-c1ccccc1N(Cc1cccc(F)c1)S2(=O)=O,-5.4,-1.4,-3.0,-0.7,2.2
COc1cc(CNc2ccc3[nH]c(=O)[nH]c3c2)ccc1OCc1ccccc1F,-3.3,6.6,-1.6,0.1,1.9
O=C(/C=C/Nc1ccc(F)cc1)c1ccc(Oc2ncccn2)cc1,-41.3*,3.6,-9.3,0.1,1.6
Cc1cccc2cc(C#N)c(SCC(=O)NCc3cccs3)nc12,9.3,1.6,-2.1,0.6,4.3
CCOC(=O)Cn1c(=O)oc2cc(S(=O)(=O)NCCc3ccc(C)cc3)ccc21,0.1,-3.2,-3.1,0.6,1.3

# Source: PubChem BioAssay (National Center for Advancing Translational Sciences (NCATS))
